# In PubChem BioAssay AID1347385 (Zoeller Lab, School of Medicine, Boston University, 2020):
# Screen size: about 20,000 compounds; about 85 (0.4%) were called active. The sample holds actives, similar compounds and a random draw of the others, so the mix is not that of the screen.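 How the source made its calls: active means cell survival signal 2 SD away from solvent-only control wells, confirmed on one or two retests; inactive means the rest.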
# Assay: phospholipid synthesis inhibitors, CHO cells, primary screen, ZR-82 cells, Enamine library, screen 3 (AID 1347385);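 further: 3 h compound exposure then viability read about one day after UV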
# Settings: ZR-82 CHO cells, pyrene fatty acid UV survival, CellTiter Blue, peroxisome-deficient CHO-K1 mutant line, plus DGAT-1, DGAT-2 and ACAT inhibitors; at 10 µM unless noted
row,Compound,outcome
1,Cc1sc2nc(-c3cccs3)nc(Sc3nnc(C4CC4)o3)c2c1C,inactive
2,Nc1c(Cl)cc(NC(=S)Nc2ccc(SC(F)F)cc2)cc1Cl,inactive
3,Cc1cc(C)nc(SCc2cn3c(C)cc(C)nc3n2)n1,inactive
4,O=S(=O)(Oc1cccc2cccnc12)c1ccc2ccccc2c1,inactive
5,Clc1cc(Cl)c(N/N=C/c2cn(-c3ccccc3)nc2-c2cc3ccccc3o2)c(Cl)c1,inactive [setting not given]
6,c1ccc(CCc2nc(-c3ccncc3)no2)cc1,inactive
7,NC(=O)NCCCC(=O)O,inactive
8,Cc1ccc(C)n1-n1c(C)nc2sc3c(c2c1=O)CCCC3,inactive
9,O=[N+]([O-])c1ccc(N=P(c2cccc3ccccc23)(c2cccc3ccccc23)N2CCOCC2)c(Br)c1,inactive
10,CC(C)=CCC/C(C)=C/C=N/Nc1ccc([N+](=O)[O-])cc1,inactive [setting not given]
11,Clc1ccc2nc(N/N=C/c3cccc4nccnc34)nc(-c3ccccc3)c2c1,inactive [setting not given]
12,O=C(OCc1cc([N+](=O)[O-])cc2c1OCOC2)C1CCC1,inactive
13,CC(C)CN(C(=O)CSc1nncn1C)C1CCS(=O)(=O)C1 (centres undefined),inactive
14,O=C(NC1CCCCCCC1)c1ccc(=O)[nH]c1,inactive
15,O=[N+]([O-])/C(CN1CCOCC1)=C1/CCCN1,inactive
16,O=[N+]([O-])c1ccc(NN=C2C3CC4CC(C3)CC2C4)c(S(=O)(=O)Nc2ccc(Cl)cc2)c1,inactive
17,O=C(NC1=NCCS1)C1CC2CCCC(C1)C2=O (centres undefined),inactive
18,O=c1/c(=C/c2ccccc2I)sc2nc3ccccc3n12,inactive
19,NC1=NC(c2c(Cl)cccc2Cl)n2c(nc3ccccc32)N1 (centres undefined),inactive
20,C#CC(CC)(CC)NC(=O)CCc1nc2sc3c(c2c(=O)[nH]1)CCCC3,inactive
21,CCSc1nnc(SCC(=O)c2c(N)n(CC(C)C)c(=O)n(C)c2=O)s1,inactive
22,Fc1ccc(NC(=S)Nc2ccc(SC(F)F)cc2)cc1Cl,active
23,O=C(COC(=O)CCNC(=O)NC12CC3CC(CC(C3)C1)C2)NCC(F)(F)F,inactive
24,O=C(C1CCCCC1)N1N=C2/C(=C/c3ccco3)CCCC2C1c1ccco1 (centres undefined),inactive
25,Cc1sc2ncnc(SCC(=O)c3c(N)n(CC(C)C)c(=O)n(C)c3=O)c2c1C,inactive
26,COc1cc(NC(=S)Nc2ccc(SC(F)F)cc2)cc(OC)c1OC,inactive
27,O=C(COc1ncnc2sc3c(c12)CCC3)c1ccc(Cl)s1,inactive

row,Compound,outcome
1,Ic1ccc2c(c1)Cc1ccccc1-2,inactive
2,C=CCN1C(=O)/C(=C/c2c(NC3CC(C)(C)NC(C)(C)C3)nc3ccc(C)cn3c2=O)SC1=S,inactive
3,O=C(CSc1nc2ccccc2nc1SCC(=O)c1cc2ccccc2o1)c1cc2ccccc2o1,inactive
4,Cn1cc(-c2nn(-c3ccccc3)cc2/C=N/NC(N)=S)c2ccccc21,inactive [setting not given]
5,O=c1c2c3c(sc2[nH]c(=S)n1C1CCCC1)CCC3,inactive
6,O=S(=O)(c1cc(Br)ccc1Br)N1CCCc2ccccc21,inactive
7,Cn1c(C(F)(F)F)nn(CN2CCN(c3cccc(C(F)(F)F)c3)CC2)c1=S,inactive
8,CCOC(=O)/C(=C\c1ccc(C)s1)c1nc2sc(C)c(C)c2c(=O)[nH]1,inactive
9,C(=N\Nc1nncc2ccccc12)/c1ccc(N2CCOCC2)s1,inactive [setting not given]
10,COc1ccc(OC)c(C2CC(c3ccco3)=NN2S(C)(=O)=O)c1 (centres undefined),inactive
11,c1ccc2c(c1)OCCOCCOCCOc1ccccc1OCCOCCO2,inactive
12,O=C1NC(c2ccc3c(c2)OCO3)C(C(=O)c2ccccc2)C(O)(C(F)(F)F)N1 (centres undefined),inactive
13,Cc1ccc(C)c(C2C3=C(CC(C)(C)CC3=O)Nc3nc(-c4cccnc4)nn32)c1 (centres undefined),inactive
14,O=C(Nc1ccccc1)NC(NC(=S)Nc1ccc(I)cc1)C(Cl)(Cl)Cl (centres undefined),inactive
15,O=c1c(-c2cc3ccccc3o2)coc2ccccc12,inactive
16,FC(F)(F)c1ccc(Oc2ccc(Cl)c3cccnc23)nc1,inactive
17,CN(C)/N=C/C=C1\CCC/C(=C\c2cc(Br)cs2)C1=O,inactive [setting not given]
18,Clc1ccc2c(NN=C3c4ccccc4-c4ccccc43)ccnc2c1,active
19,Brc1ccccc1C1N=C(c2ccccc2)NO1 (centres undefined),inactive
20,CC(Sc1nnc(-c2ccc(C(C)(C)C)cc2)o1)c1nnc(-c2ccc([N+](=O)[O-])cc2)o1 (centres undefined),inactive
21,S=C(NCC1CCCO1)NNc1ncnc2sc3c(c12)CCCC3 (centres undefined),inactive
22,COC(=O)c1noc(C(=O)OC)c1O,inactive
23,O=S1(=O)N=C(N2CCC(c3nc4ccccc4o3)CC2)c2ccccc21,inactive
24,Nc1nc(SCC(=O)NCCN2CCOCC2)nc2sc3c(c12)CCC3,inactive
25,O=S(=O)(Nc1cc(S(=O)(=O)N2CCOCC2)ccc1N1CCCC1)c1cccs1,inactive
26,COc1cc(/C=N/OCc2ccc([N+](=O)[O-])cc2)ccc1OC(F)F,inactive [setting not given]
27,O=C1OCC(CO)(CO)N=C1NNc1ccc(I)cc1,inactive
